# Measurements taken from publication PMC9911399, “Two distinct binding modes provide the RNA-binding protein RbFox with extraordinary sequence specificity”.
# Numbering of substitutions follows the chain as printed; changes in the protein carry UniProt numbers. In all, about 16,000 sequences were measured (“ka relative to ugcaugu”: median about 0.0091, highest 2% from about 0.032 on). The sample as a whole holds a higher share of the highest values than the screen did.
# T1: RBFOX1 RRM (Homo sapiens, UniProt Q9NWB1 109-208)
# T1 sequence: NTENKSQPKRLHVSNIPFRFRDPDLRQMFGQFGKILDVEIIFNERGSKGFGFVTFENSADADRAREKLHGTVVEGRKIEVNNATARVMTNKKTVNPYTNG
# B1: UAGUGAU (DNA:RNA)
# RNA: GGGAGACCGGAAUUCAGAUUGUCCUAGUGAUUUAAAUCCCGUCGUAGCCACCA
# DNA 1: CAATCTGAATTCCGGTCTCCC
# DNA 2: TGGTGGCTACGACGGGATT
# B2: CACUUCG (DNA:RNA)
# RNA: B1 RNA with U25C, G27C, G29U, A30C, U31G
# DNA 1: CAATCTGAATTCCGGTCTCCC
# DNA 2: TGGTGGCTACGACGGGATT
# B3: GUCUGUU (DNA:RNA)
# RNA: B1 RNA with U25G, A26U, G27C, A30U
# DNA 1: CAATCTGAATTCCGGTCTCCC
# DNA 2: TGGTGGCTACGACGGGATT
# B4: GGGUUAG (DNA:RNA)
# RNA: B1 RNA with U25G, A26G, G29U, U31G
# DNA 1: CAATCTGAATTCCGGTCTCCC
# DNA 2: TGGTGGCTACGACGGGATT
# B5: CUGAUGG (DNA:RNA)
# RNA: B1 RNA with U25C, A26U, U28A, G29U, A30G, U31G
# DNA 1: CAATCTGAATTCCGGTCTCCC
# DNA 2: TGGTGGCTACGACGGGATT
# B6: AGAACUG (DNA:RNA)
# RNA: GGGAGACCGGAAUUCAGAUUGUCCAGAACUGUUAAAUCCCGUCGUAGCCACCA
# DNA 1: CAATCTGAATTCCGGTCTCCC
# DNA 2: TGGTGGCTACGACGGGATT
# B7: GCAAAGC (DNA:RNA)
# RNA: B6 RNA with A25G, G26C, C29A, U30G, G31C
# DNA 1: CAATCTGAATTCCGGTCTCCC
# DNA 2: TGGTGGCTACGACGGGATT
# B8: UUGCGGA (DNA:RNA)
# RNA: B1 RNA with A26U, U28C, A30G, U31A
# DNA 1: CAATCTGAATTCCGGTCTCCC
# DNA 2: TGGTGGCTACGACGGGATT
# B9: GCGGGCU (DNA:RNA)
# RNA: B1 RNA with U25G, A26C, U28G, A30C
# DNA 1: CAATCTGAATTCCGGTCTCCC
# DNA 2: TGGTGGCTACGACGGGATT
# B10: CGGGCUU (DNA:RNA)
# RNA: B6 RNA with A25C, A27G, A28G, G31U
# DNA 1: CAATCTGAATTCCGGTCTCCC
# DNA 2: TGGTGGCTACGACGGGATT
# B11: CGGCUUU (DNA:RNA)
# RNA: B6 RNA with A25C, A27G, A28C, C29U, G31U
# DNA 1: CAATCTGAATTCCGGTCTCCC
# DNA 2: TGGTGGCTACGACGGGATT
# B12: GGGGGCU (DNA:RNA)
# RNA: B1 RNA with U25G, A26G, U28G, A30C
# DNA 1: CAATCTGAATTCCGGTCTCCC
# DNA 2: TGGTGGCTACGACGGGATT
# B13: CGGGGCU (DNA:RNA)
# RNA: B1 RNA with U25C, A26G, U28G, A30C
# DNA 1: CAATCTGAATTCCGGTCTCCC
# DNA 2: TGGTGGCTACGACGGGATT
# B14: CCGGGCU (DNA:RNA)
# RNA: B1 RNA with U25C, A26C, U28G, A30C
# DNA 1: CAATCTGAATTCCGGTCTCCC
# DNA 2: TGGTGGCTACGACGGGATT
# B15: GGGGCUU (DNA:RNA)
# RNA: B6 RNA with A25G, A27G, A28G, G31U
# DNA 1: CAATCTGAATTCCGGTCTCCC
# DNA 2: TGGTGGCTACGACGGGATT
# B16: GGGCUUU (DNA:RNA)
# RNA: B6 RNA with A25G, A27G, A28C, C29U, G31U
# DNA 1: CAATCTGAATTCCGGTCTCCC
# DNA 2: TGGTGGCTACGACGGGATT
# B17: GGCUUUU (DNA:RNA)
# RNA: B6 RNA with A25G, A27C, A28U, C29U, G31U
# DNA 1: CAATCTGAATTCCGGTCTCCC
# DNA 2: TGGTGGCTACGACGGGATT
# B18: GUGGGCU (DNA:RNA)
# RNA: B1 RNA with U25G, A26U, U28G, A30C
# DNA 1: CAATCTGAATTCCGGTCTCCC
# DNA 2: TGGTGGCTACGACGGGATT
# B19: CGUCAGA (DNA:RNA)
# RNA: B6 RNA with A25C, A27U, A28C, C29A, U30G, G31A
# DNA 1: CAATCTGAATTCCGGTCTCCC
# DNA 2: TGGTGGCTACGACGGGATT
# B20: GGAGUGG (DNA:RNA)
# RNA: B6 RNA with A25G, A28G, C29U, U30G
# DNA 1: CAATCTGAATTCCGGTCTCCC
# DNA 2: TGGTGGCTACGACGGGATT
# B21: ACAUGGG (DNA:RNA)
# RNA: B6 RNA with G26C, A28U, C29G, U30G
# DNA 1: CAATCTGAATTCCGGTCTCCC
# DNA 2: TGGTGGCTACGACGGGATT
# B22: CCUAGUG (DNA:RNA)
# RNA: B6 RNA with A25C, G26C, A27U, C29G
# DNA 1: CAATCTGAATTCCGGTCTCCC
# DNA 2: TGGTGGCTACGACGGGATT
# B23: AAUUAGC (DNA:RNA)
# RNA: B1 RNA with U25A, G27U, G29A, A30G, U31C
# DNA 1: CAATCTGAATTCCGGTCTCCC
# DNA 2: TGGTGGCTACGACGGGATT
# B24: UUUAACA (DNA:RNA)
# RNA: B6 RNA with A25U, G26U, A27U, C29A, U30C, G31A
# DNA 1: CAATCTGAATTCCGGTCTCCC
# DNA 2: TGGTGGCTACGACGGGATT
# B25: GGGACGU (DNA:RNA)
# RNA: B6 RNA with A25G, A27G, U30G, G31U
# DNA 1: CAATCTGAATTCCGGTCTCCC
# DNA 2: TGGTGGCTACGACGGGATT
# B26: GGGUGCU (DNA:RNA)
# RNA: B1 RNA with U25G, A26G, A30C
# DNA 1: CAATCTGAATTCCGGTCTCCC
# DNA 2: TGGTGGCTACGACGGGATT
# B27: CCGGUGC (DNA:RNA)
# RNA: B1 RNA with U25C, A26C, U28G, G29U, A30G, U31C
# DNA 1: CAATCTGAATTCCGGTCTCCC
# DNA 2: TGGTGGCTACGACGGGATT
# B28: GGGGUGC (DNA:RNA)
# RNA: B6 RNA with A25G, A27G, A28G, C29U, U30G, G31C
# DNA 1: CAATCTGAATTCCGGTCTCCC
# DNA 2: TGGTGGCTACGACGGGATT
# B29: GGGUGCG (DNA:RNA)
# RNA: B1 RNA with U25G, A26G, A30C, U31G
# DNA 1: CAATCTGAATTCCGGTCTCCC
# DNA 2: TGGTGGCTACGACGGGATT
# B30: CGGGUGC (DNA:RNA)
# RNA: B6 RNA with A25C, A27G, A28G, C29U, U30G, G31C
# DNA 1: CAATCTGAATTCCGGTCTCCC
# DNA 2: TGGTGGCTACGACGGGATT
# B31: AGGGUGC (DNA:RNA)
# RNA: B6 RNA with A27G, A28G, C29U, U30G, G31C
# DNA 1: CAATCTGAATTCCGGTCTCCC
# DNA 2: TGGTGGCTACGACGGGATT
# Target: T1, RBFOX1 RRM
# Assay: EMSA; HiTS-Eq, 1 nM pool, 10 min; buffer printed only for the single-RNA assays: 10 mM Tris pH 7.5, 150 mM NaCl, 3.4 mM EDTA, 0.001% NP-40, 30 C
# Settings: tags: His6 N-terminal (pET28a); label: 5' 32P
# Method in brief: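 A pool of RNA with 7 randomized nucleotides, 5′-radiolabelled and with DNA-annealed flanks, was equilibrated at 1 nM for 10 min in 50 µL with purified RbFox RRM, wild type or mutant, across increasing protein concentrations. Free RNA was separated by 8% native PAGE, excised, reverse-transcribed, barcoded by PCR and sequenced. Relative association constants were obtained from read-count changes of each RNA species versus the control reaction and normalised to the cognate motif.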
row,Binder,binding signal
1,B1,0.00564 KA relative to UGCAUGU
2,B2,0.0103 KA relative to UGCAUGU
3,B3,0.0246 KA relative to UGCAUGU
4,B4,0.0153 KA relative to UGCAUGU
5,B5,0.0123 KA relative to UGCAUGU
6,B6,0.0109 KA relative to UGCAUGU
7,B7,0.0111 KA relative to UGCAUGU
8,B8,0.0101 KA relative to UGCAUGU
9,B9,0.0197 KA relative to UGCAUGU
10,B10,0.0317 KA relative to UGCAUGU
11,B11,0.0187 KA relative to UGCAUGU
12,B12,0.0377 KA relative to UGCAUGU
13,B13,0.0294 KA relative to UGCAUGU
14,B14,0.00883 KA relative to UGCAUGU
15,B15,0.033 KA relative to UGCAUGU
16,B16,0.0244 KA relative to UGCAUGU

row,Binder,binding signal
1,B17,0.0115 KA relative to UGCAUGU
2,B18,0.0216 KA relative to UGCAUGU
3,B19,0.00954 KA relative to UGCAUGU
4,B20,0.0151 KA relative to UGCAUGU
5,B21,0.0064 KA relative to UGCAUGU
6,B22,0.00931 KA relative to UGCAUGU
7,B23,0.00552 KA relative to UGCAUGU
8,B24,0.00144 KA relative to UGCAUGU
9,B25,0.0238 KA relative to UGCAUGU
10,B26,0.0276 KA relative to UGCAUGU
11,B27,0.0149 KA relative to UGCAUGU
12,B28,0.0467 KA relative to UGCAUGU
13,B29,0.023 KA relative to UGCAUGU
14,B30,0.0369 KA relative to UGCAUGU
15,B31,0.0198 KA relative to UGCAUGU
